Sampled rows, rich in hits. Any-hit rate of the full collection: about 2.7%.
GLP1R cytotox: cytotoxicity in counter-screen for GLP-1R inverse agonists; AID 624418; 410,000 compounds, 0.13% hits; HEK293 cAMP-luciferase reporter cells, luminescence, 24 h; Potency, µM (highest dose often 38.3 µM), for inactives: at the highest dose activity change, negative = inhibition, usual class: inhibitors;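 also: loss of luciferase light is scored as toxicity; % is scaled to controls: 0 for no effect and ±100 for the full control effect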
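Luminescence readout: signal drop marks cytotoxicity. Plated cells grew 12 h at 37 °C, 5% CO2, received 23 nL compound for 24 h, then got luciferase reagent, read after 12 min at RT.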
a7 integrin act: activators of alpha7 integrin expression for muscular dystrophy | 350,000 compounds, 0.064% hits | alpha7betagal myoblasts, beta-gal FDG fluorescence, 48 h | Potency, µM (highest dose often 38.3 µM), for the others: at the highest dose activation, usual class: activators;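 also: 100% = response of the positive control SU9516; nearly all actives have a fitted effect of over 60% in size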
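Alpha7betagal+/- myoblasts (passage 13) were plated 16-24 hr, then exposed to compounds (1:260 dilution of DMSO stock) for 48 hours at 37C. After MPER lysis, β-galactosidase reporter activity was read as FDG fluorescence (ex 480/em 540) after 30 minutes.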
GLP1R ag: GLP-1 receptor (human) agonism | P43220 | AID 624172 | HEK293 GLP-1R CRE-luciferase, luminescence, 4-6 h; cells express a hypersensitive GLP-1R form | 380,000 compounds, 0.007% hits | Potency, µM (top dose mostly 45.6 µM), without a hit: top-dose activation, hits mostly activators; also: % of control where 0% means no effect
Target sequence (P43220 whole entry, looked up): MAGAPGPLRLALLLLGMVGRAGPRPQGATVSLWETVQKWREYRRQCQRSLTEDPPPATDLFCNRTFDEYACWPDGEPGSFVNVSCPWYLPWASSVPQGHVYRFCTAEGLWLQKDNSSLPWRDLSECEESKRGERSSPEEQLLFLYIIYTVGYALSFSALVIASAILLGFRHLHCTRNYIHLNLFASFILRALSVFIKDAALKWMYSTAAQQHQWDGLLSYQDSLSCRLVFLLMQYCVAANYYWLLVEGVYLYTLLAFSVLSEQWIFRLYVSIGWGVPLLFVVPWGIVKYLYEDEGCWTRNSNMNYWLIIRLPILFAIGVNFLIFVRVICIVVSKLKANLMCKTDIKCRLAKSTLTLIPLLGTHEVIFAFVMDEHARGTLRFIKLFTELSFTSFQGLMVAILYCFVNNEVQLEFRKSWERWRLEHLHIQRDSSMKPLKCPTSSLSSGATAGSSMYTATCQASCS
BRCA1 expr up: increases BRCA1 expression; MCF7-BRCA1-FFLuc reporter, luminescence, 48 h; response scale: scaled: vehicle 0%, 10 µM genistein 100%; Potency, µM (top dose mostly 46.1 µM), inactives show top-dose activation, most hits filed as activators; 380,000 compounds, 1.1% hits; AID 624202; also: nearly all actives have a fitted effect of over 80% in size
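Reporter cells (MCF7, BRCA1 promoter-firefly luciferase) received library compounds across a concentration series for 48 h. End-point luminescence was measured and concentration-effect curves derived after normalization.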
GLP1R inv ag: acts as inverse agonist at human GLP-1 receptor; P43220; Potency, µM (top dose mostly 38.3 µM), for the others: at the highest dose activity change, negative = inhibition, usual class: inhibitors; 410,000 compounds, 1.6% hits; HEK293 GLP-1R CRE-luciferase, luminescence, 24 h; GLP-1R form is constitutively active; AID 624417; also: % is scaled to controls: 0 for no effect and ±100 for the full control effect; nearly all actives have a fitted effect of over 55% in size
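HEK293 cells stably co-expressing a cAMP-responsive luciferase reporter and constitutively active GLP-1R were seeded, incubated 12 h, then exposed to compounds for 24 h at 37 C. Luminescence was read 12 min after detection reagent; inverse agonists lower signal.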
* = called active by the depositor; ? = inconclusive; / = no result shown; [ ] = another dose, or the depositor's remark. Calls follow the shape of the dose curve; as a rule, active = well fitted curve in the direction sought with a large enough effect; inconclusive = small, poorly fitted or top-dose-only effect, or another doubt; inactive = no such curve, though single readings can be large; an effect the other way counts as inactive or inconclusive. Potency is read from the fitted curve at half-maximal effect.

SMILES | GLP1R cytotox | a7 integrin act | GLP1R ag | BRCA1 expr up | GLP1R inv ag
Brc1ccccc1-n1nnc(-c2nccs2)n1 | 6% | 5% | 8% | 4.5µM* | -7%
COc1ccc(C(=O)Cc2nnc(C)s2)c(OC)c1 | -16% | 0% | -17% | 11µM* | -2%
CCOc1cccc(CC(=O)N2CCc3c([nH]c4ccc(OC)cc34)C2c2ccc(F)cc2)c1OCC (configuration not stated) | -4% | / | 0% | 8% | -5%
CCOc1ccc(OCCNC(=O)c2cc(C3CC3)nc3c2cnn3C(C)C)cc1 | -10% | 18% | 1% | -41% | 8.9µM*
O=C(C[n+]1ccncc1)c1cccc2ccccc12 | / | / | / | -3% | /
Cc1ccc(Sc2cnc3ccccc3n2)cc1 | -5% | -2% | 1% | 7.1µM* | -30%
CSc1ccc(CCNC(=O)c2sc3ncccc3c2-n2cccc2)cc1 | -9% | / | / | / | ?
CCOc1ccc(NC(=O)Cn2nc3c(cc2=O)CC(C)CC3)cc1 (configuration not stated) | -6% | / | / | / | -22%
Cn1c(=N)n(CC(=O)O)c2ccccc21 | 20% | 15% | 8% | 27% | 22%
CC(C)C(=O)Nc1nnc(COc2ccc(Cl)cc2)s1 | -9% | ? | 6% | 5% | -2%
CCOc1ccccc1NC(=O)C(=O)NCCc1sc2nc(-c3ccc(OC)cc3)nn2c1C | -2% | / | / | / | 15%
COc1ccc(NS(=O)(=O)c2cccc(NC(=O)c3ccc(S(=O)(=O)N4CCCCCC4)cc3)c2)cc1 | -5% | -41% | 1% | -81% | 7.9µM*
O=C(NCCCN1CCCC1=O)c1cc2c(s1)CCCCC2 | -2% | -55% | 6% | 11µM* | -3%
COc1ccc(NC(=S)N2CCCN(Cc3cccc(Cl)c3)C2)cc1 | -6% | -32% | 13% | -21% | 8.9µM*
CCOC(=O)c1ccc(NC(=O)c2c(N3CCCC3=O)c3cc(OC)ccc3n2C)cc1 | 6% | / | 15% | 0% | 5%
COc1ccc(-c2ccc(C(=O)Nc3cccc(Oc4ccccc4)c3)c3occc23)c(C)c1 | -4% | / | -5% | -7% | -57%
N/C(=N\N=C\c1ccc([N+](=O)[O-])cc1)c1nonc1N | -2% | 4% | 17% | ? | 16%
Cc1ccc(C(=O)Nc2ccccc2C(=O)N2CC3(C)CC2CC(C)(C)C3)cc1 (configuration not stated) | 59% | 8% | 4% | -37% | 10µM*
O=c1c2ccccc2nc(SCc2ccccc2)n1Cc1ccco1 | 18% | -33% | 9% | -33% | 11µM*
Cc1cccc(-n2cc(CN3CCN(Cc4nccn4C)CC3)c(-c3cccc(F)c3)n2)c1 | ? | -27% | 14% | 69% | 4.5µM*
CN(C)C(=O)CNc1ccn2nc(-c3cccc(Cl)c3)cc2n1 | 13% | / | 16% | 5µM* | 2%
Cc1ccc(CNS(=O)(=O)c2cc(C(=O)Nc3cccc(C(F)(F)F)c3)ccc2F)cc1 | 0% | / | / | / | -20%
O=C(Nc1ccc2c(c1)OCCO2)c1ccc(Br)s1 | ? | -3% | -13% | ? | 10µM*
CCOc1ccc(-c2nc(CSCC(=O)N3CCN(c4cccc(C(F)(F)F)c4)CC3)c(C)o2)cc1 | -12% | / | / | / | ?
Cc1ccc(C(=O)Nc2nnc(S(=O)(=O)N(C)Cc3ccc(Cl)cc3)s2)cc1 | 2% | / | / | / | 3%
SMILES | GLP1R cytotox | a7 integrin act | GLP1R ag | BRCA1 expr up | GLP1R inv ag
Cc1ccc(/C=N/NC(=O)c2nn(C)cc2Cl)cc1 | 10%[1.53 µM] | 15% | -2% | ? | -1%
Cc1ccnc(SCC(=O)c2cc3ccccc3o2)n1 | 11% | ? | -7% | 8.9µM* | 7%
CSc1ccccc1OCc1cc(C(=O)N[C@H]2CCCCNC2=O)no1 | -3% | 12% | -3% | 11µM* | -8%
CC(=O)c1c(C)[nH]c(C(=O)Nc2ccc(C)cn2)c1C | -7% | 3% | -13% | -44% | 5.6µM*
CCCN(CC(=O)Nc1ccccc1OC)C(=O)c1cc(-c2ccccc2)nn1-c1ccccc1 | 4% | 0% | 8% | -32% | 10µM*
COc1ccccc1NC(=O)N(Cc1ccccc1)c1ccccn1 | 13% | -38% | 1% | 32% | 7.1µM*
Cc1csc(SCc2nnc(-c3ccc(Cl)cc3)o2)n1 | -7% | 1% | 0% | 7.1µM* | 1%
CC(C)(C)c1ccc(C(=O)NNc2cc(N3CCOCC3)nc(N3CCOCC3)n2)cc1 | 21% | -21% | 9% | 0% | ?
COc1ccc(C2NC(=O)N(C)C3=C2C(=O)N(c2ccc(F)cc2)C3)cc1 (configuration not stated) | 5% | / | / | / | 5%
c1cc(CSc2nnc(-c3ccc4c(c3)OCO4)o2)ccn1 | 7% | 16% | 8% | 3.2µM* | -5%
OCc1cnc(SCc2ccccc2F)n1Cc1ccc(F)cc1 | -2% | / | -7% | 22% | -26%
CCC(C)C(C(=O)OCC[N+](C)(CC)CC)c1ccccc1 (configuration not stated) | / | / | 0% | / | /
COCCNC(=S)N/N=C(\C)c1ccccc1O | -91% | -61% | 10% | ? | ?
Cc1cccc(/C=N/NC(=O)NC23CC4CC(CC(C4)C2)C3)n1 | -12% | ? | 14% | 40% | ?
Cc1ccc(-c2[nH]ncc2/C=C(\C#N)C(=O)NC2CCCCC2)cc1 | -15% | -45% | 2% | -80% | 7.9µM*
FC(F)Oc1ccc(C2N=C(c3ccccc3)NO2)cc1 (configuration not stated) | -7% | 20% | 12% | 4.5µM* | 16%
NCCNC[C@@H]1COC2(CCCCCCCCCCC2)O1 | -29% | 0% | 17% | -56% | 5µM*
O=C(CNc1cccc2ccccc12)N/N=C/c1ccc(OC(=O)/C=C/c2ccco2)cc1 | -19% | 3% | 0% | -44% | 8.9µM*
S=C(NCCSCc1ccc(Cl)cc1Cl)Nc1ccccc1 | -8% | -27% | 0% | -64% | 3.5µM*
COc1ccc(/C(N)=N/OC(=O)Cc2cccs2)cc1 | 2% | 22% | 14% | 8.9µM* | -22%
CCN(C(=O)c1cc2c(s1)-c1c(C)cccc1OC2)c1cc(C)ccc1C | 32% | / | / | / | 11µM*
Cc1cc(C2=NNC(=NCCc3ccccc3)SC2)c(C)n1CC1CCCO1 (configuration not stated) | -1%[7.66 µM] | -24% | 14% | 47% | 43%[7.66 µM]
Cc1ccccc1NC(=O)COc1ccccc1C(=O)Nc1ccccc1 | / | / | / | -33% | /

Compound activity deposited in PubChem by National Center for Advancing Translational Sciences (NCATS).
